ChEMBL document CHEMBL3988442, “University of Dundee, Small-Polar-MMV Screening Library” (2021)

Biological target: T1, Arginase-2, mitochondrial (Homo sapiens) (UniProt P78540)
T1 sequence (whole entry): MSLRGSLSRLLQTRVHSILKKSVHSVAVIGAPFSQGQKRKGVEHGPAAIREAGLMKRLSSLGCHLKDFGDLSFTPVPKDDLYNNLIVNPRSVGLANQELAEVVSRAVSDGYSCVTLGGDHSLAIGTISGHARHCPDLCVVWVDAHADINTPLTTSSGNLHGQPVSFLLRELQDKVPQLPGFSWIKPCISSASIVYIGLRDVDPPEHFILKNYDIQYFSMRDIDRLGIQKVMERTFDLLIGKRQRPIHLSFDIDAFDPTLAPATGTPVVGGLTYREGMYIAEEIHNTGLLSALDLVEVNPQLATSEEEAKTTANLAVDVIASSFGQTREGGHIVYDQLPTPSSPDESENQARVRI
Assay: in vitro enzyme assay to detect the production of urea directly proportional to the activity of Arginase II
Type: functional
Design: scale not given: in the data most compounds retested in dose-response had high values
Conditions: 30 µM

| Structure (SMILES) | Percent Effect |
| --- | --- |
| Cc1ccc(CNCc2nnc3n2CC(C(F)(F)F)CC3)o1 (stereo not given) | -7.03% |
| CNC(=O)[C@H]1C[C@@H]2CN(C(=O)c3ccccn3)C[C@@H]2N1S(C)(=O)=O | 8.11% |
| CNC(=O)CCNC(=O)c1cc(Br)c2c(c1)OCCO2 | -10.3% |
| COc1ccccc1Oc1ncccc1CNC(=O)C(O)C(F)(F)F (stereo not given) | 3.78% |
| COc1ccc(OCC(O)CN2CCN(c3nccs3)CC2)cc1 (stereo not given) | -8.11% |
| Cc1cc(C)n(C2CN(Cc3noc(C4CC4)n3)C2)n1 | 8.11% |
| CC(C)CN1CCC(NC(=O)c2ccc(Cl)cc2Cl)CC1 | -7.03% |
| O=C(NCCO)c1coc(CN2CCN(c3ccccc3F)CC2)n1 | -8.11% |
| COc1cc(C(=O)N(CCC#N)Cc2ccccn2)ccc1C | 2.7% |
| OCCN1CCC(c2cncc(-c3cccc(Cl)c3)n2)CC1 | -3.78% |
| CNC(=O)[C@H]1C[C@@H]2CN(C(=O)c3ccsc3)C[C@@H]2N1S(C)(=O)=O | 8.11% |
| CC1=Nc2c(c(=O)[nH]n2C2CCCC2)C(c2ccc(O)cc2)S1 (stereo not given) | 5.95% |
| CCC(C(=O)NCc1ccccn1)N(c1cccc(C)c1)S(C)(=O)=O (stereo not given) | 9.19% |
| O=C(NCc1ccncc1)N(Cc1ccc(F)cc1F)C1CC1 | 3.78% |
| Cc1ccc([C@@H]2CN(S(=O)(=O)N3CCC(C)CC3)C[C@H]2N(C)C)cc1 | 7.03% |
| Cc1nn(C)c2c(=O)n(C(C)C)c(NCCc3ccccc3)nc12 | 8.11% |
| CCOCCNC(=O)c1cc(Br)c2c(c1)OCCO2 | 9.19% |
| CN(Cc1ccco1)[C@@H]1CN(CC2CCOCC2)[C@@H]2CCCO[C@H]12 | 4.87% |
| Cc1ccc([C@@H]2CN(S(=O)(=O)c3ccccc3)C[C@H]2N(C)C)cc1 | 3.78% |
| O=C([C@@H]1CCO[C@@H]2CCN(CCc3ccccc3)C[C@@H]21)N1CCCC1 | 11.3% |

| Structure (SMILES) | Percent Effect |
| --- | --- |
| Cc1ccoc1CNCc1nnc2n1CC(C(F)(F)F)CC2 (stereo not given) | 3.78% |
| CN(Cc1cccnc1)C1CC2(CCN(Cc3cccnc3)CC2)C1 | -12.4% |
| CC(C)NC(=O)[C@]12COC[C@H]1CN(Cc1cnn(C)c1)C2 | -13.5% |
| CCCS(=O)(=O)N1C[C@H](N(C)Cc2ccco2)[C@@H]2OCCC[C@@H]21 | 11.3% |
| COc1ccc(C(=O)N2C[C@@H](C(=O)O)[C@H](c3ccccc3)C2)c(C)c1 | -7.03% |
| CCn1c(NCc2cccnc2)nc2c(C)nn(C)c2c1=O | 3.78% |
| COc1ccc(C)cc1C(C(=O)O)N1CCN(Cc2ccccn2)CC1 (stereo not given) | 4.87% |
| NS(=O)(=O)CCNC(=O)c1cc(Br)c2c(c1)OCCO2 | 8.11% |
| CN1CCN(C(=O)Cn2ccc3c(Cl)cccc32)CC1 | 4.87% |
| OC(CN(Cc1ccccc1)Cc1ccccn1)c1cccs1 (stereo not given) | 11.3% |
| Cc1noc(C)c1CN1CCC[C@]2(C[C@@H](Oc3ccccn3)CO2)C1 | -26.5% |
| CCCNC(=O)c1cc(Br)c2c(c1)OCCO2 | 5.95% |
| CCCS(=O)(=O)CC(=O)N1CCCC1c1noc(C2CC2)n1 (stereo not given) | 7.03% |
| Cc1nnsc1C(=O)N1CCCC(c2nccn2Cc2cscn2)C1 (stereo not given) | -2.7% |
| CCOc1cccc(C(=O)N(CCC#N)Cc2ccccn2)c1 | 13.5% |
| COC(=O)c1ccc(C2SC(C)=Nc3c2c(=O)[nH]n3C2CCCC2)cc1 (stereo not given) | 11.3% |
| COc1ccc2c(c1)OCC(CNC(=O)c1cc(C(C)C)on1)C2 (stereo not given) | 2.7% |
| Cc1ccc([C@@H]2CN(S(=O)(=O)Cc3ccccc3)C[C@H]2N(C)C)cc1 | 1.62% |
| Cc1nn(CCO)c(C)c1CNC1CCOc2ccccc21 (stereo not given) | -9.19% |
| Cc1nc(N2CCN(C(=O)NCc3cscn3)CC2)sc1C | 5.95% |
